Sampled rows, rich in hits. Any-hit rate of the full collection: about 3.4%.
AmpC inh detg = blocks E. coli AmpC beta-lactamase in detergent assay; P00811; AmpC hydrolysis of nitrocefin, absorbance 480 nm, 0.01% Triton; Potency, µM (doses to about 114 µM), actives largely listed as inhibitors; hit rate 0.041% among 370,000; further: nearly all actives have a fitted effect of over 25% in size
Target sequence (P00811 whole entry, looked up): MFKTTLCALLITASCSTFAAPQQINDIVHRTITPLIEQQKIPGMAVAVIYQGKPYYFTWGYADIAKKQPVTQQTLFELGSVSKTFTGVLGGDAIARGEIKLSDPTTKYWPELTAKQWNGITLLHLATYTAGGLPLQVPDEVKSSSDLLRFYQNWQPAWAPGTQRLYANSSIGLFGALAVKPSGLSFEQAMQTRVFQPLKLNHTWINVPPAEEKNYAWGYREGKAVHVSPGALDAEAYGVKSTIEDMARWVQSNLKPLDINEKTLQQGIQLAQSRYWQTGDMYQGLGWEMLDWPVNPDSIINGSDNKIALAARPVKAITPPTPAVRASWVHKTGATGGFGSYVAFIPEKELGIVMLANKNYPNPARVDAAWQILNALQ
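20 mM phosphate pH 7.0 + 0.01% (detergent screen) or 0.0001% Triton X-100; 5.3 nM AmpC reagent; cpd preinc 15 min RT; nitrocefin (800 uM stock) to start; A480 q20 s × 4 min; Activity was normalised to no-enzyme and no-compound control wells.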
RE007 growth inh = less growth of the S. pombe RE007 Vpr strain; S. pombe RE007 Vpr strain, BacTiter-Glo ATP luminescence, 24 h; Potency, µM (titrated, usually from 92.2 µM), usual class: inhibitors; hit rate 0.21% among 360,000; active means well fitted falling curve with a large enough effect; inconclusive means small, poorly fitted or top-dose-only effect; inactive means no such curve, though single readings can be large or run the other way; further: nearly all actives have a fitted effect of over 50% in size
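Fission yeast strain RE007, carrying one chromosomally integrated HIV-1 vpr copy, was seeded at OD 0.01 in PMG+AL medium with 23 nL pinned compound. After 24 h at 30 °C and 99% humidity, viability was read by BacTiter-Glo luminescence.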
Giardia FBPA inh = Giardia lamblia aldolase inhibition. Potency, µM (series often up to 59.6 µM), hits mostly inhibitors. A8B2U2. purified Giardia FBPA. hit rate 0.71% among 290,000; further: nearly all actives have a fitted effect of over 55% in size
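Giardia FBPA (40 nM reagent) was preincubated 10 min at RT with compound (up to 57.5 uM final), then substrate plus GAPDH/TPI/NAD/arsenate coupling system with diaphorase/resazurin was added; resorufin fluorescence (525/598 nm) was read after 20 min.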
Sm TGR inh = inhibitors of Schistosoma mansoni thioredoxin glutathione reductase; Q962Y6; purified TGR, DTNB reduction, TNB absorbance 405 nm; Potency, µM (doses to about 114 µM), hits mostly inhibitors; hit rate 3% among 360,000; further: nearly all actives have a fitted effect of over 60% in size
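Kinetic colorimetric format: TGR-catalysed, NADPH-driven DTNB reduction monitored via TNB absorbance. Enzyme dispensed at 20 nM; compound exposure 15 min at room temperature before reaction start.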
AmpC no deterg = inhibitors of E. coli AmpC beta-lactamase without detergent; AmpC nitrocefin hydrolysis, absorbance 480 nm, 0.0001% Triton; AID 485341; P00811; Potency, µM (doses to about 57.1 µM), most hits filed as inhibitors; hit rate 0.52% among 330,000; further: nearly all actives have a fitted effect of over 20% in size
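AmpC (5.3 nM in the dispensed reagent) in 20 mM phosphate pH 7.0 with 0.01% (detergent screen) or 0.0001% Triton X-100 was preincubated with compounds for 15 min at room temperature. Nitrocefin was then added from an 800 uM solution, and hydrolysis was followed at 480 nm.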
Each line names hits and unclear results; the compound was inactive in the other large screens. Unless noted, the call rests on the fitted dose curve; in most records, active means well fitted curve in the direction sought with a large enough effect; inconclusive means small, poorly fitted or top-dose-only effect, or another doubt; inactive means no such curve, though single readings can be large; an effect the other way counts as inactive or inconclusive.

CCOC(=O)c1cc([N+](=O)[O-])c([N+](=O)[O-])cc1NC(C)=O	Sm TGR inh 0.5µM
CCC1CCCCN1C(=O)COc1ccccc1NC(C)=O (centres undefined)	Sm TGR inh 50.1µM
Cc1ccc2c(c1)c(=O)c1c3n2CCN(C(=O)CCl)C3CC1 (centres undefined)	Giardia FBPA inh inconclusive, Sm TGR inh 3.16µM
c1ccc(CN2CCN(C(c3ccccc3)c3ccccc3)CC2)cc1	none
CC(C)N(Cc1c(O)ccc2c(=O)c(-c3ccc(Cl)cc3)coc12)C(C)C	Giardia FBPA inh inconclusive, Sm TGR inh 39.8µM
CCCCn1c(-c2nonc2NC(=O)c2ccccc2Cl)nc2ccccc21	none (no result: AmpC inh detg, Giardia FBPA inh, Sm TGR inh, AmpC no deterg)
CN(C)C(CNC(=O)c1cc(S(=O)(=O)N(C)c2ccc(F)cc2)ccc1Cl)c1ccco1 (centres undefined)	none (no result: Giardia FBPA inh)
COc1ccc(C(=O)CC(Nc2ccc([N+](=O)[O-])cc2)c2ccc(OC)cc2)cc1 (centres undefined)	none
CNc1ccc(Br)cc(C(=O)/C=C/c2cccc(OC)c2)c1=O	Giardia FBPA inh inconclusive, Sm TGR inh 3.2µM
CN1C(C(=O)NCc2ccco2)=CC(c2ccc(F)cc2)=NS1(=O)=O	none
COc1cc(/C=N/NC(=O)c2cc(-c3ccco3)nc3ccccc23)cc(OC)c1O	Sm TGR inh 44.7µM
O=C(c1cc(-c2ccccc2)on1)N1CCN(c2ccccc2)CC1	AmpC inh detg inconclusive
O=C(O)CCc1ccc(-c2cccs2)n1NC(=O)c1ccc(Cl)cc1Cl	none
CN(C)Cc1cc(C(C)(C)C)cc(C(C)(C)C)c1O	none
COc1cccc(Nc2ccc(N3CCCCC3)cc2)c1OC	Sm TGR inh inconclusive (no result: RE007 growth inh, Giardia FBPA inh)
CNc1ccc(/C=C/C(=O)c2cccc3ccccc23)cc1[N+](=O)[O-]	AmpC no deterg 28.2µM
CC(=O)c1ccc(-c2ccc(C(=O)NCC3CCCO3)o2)cc1 (centres undefined)	AmpC inh detg inconclusive, Sm TGR inh 35µM (no result: Giardia FBPA inh)
COc1cccc(C(c2c(O)nc(SC)n(C)c2=O)c2c(O)nc(SC)n(C)c2=O)c1	Sm TGR inh 7.1µM
Cc1c(N=NC2=C(O)CC(C)(C)CC2=O)c(=O)n(-c2ccccc2)n1C	AmpC inh detg inconclusive, Sm TGR inh 13µM
COc1ccc(S(=O)(=O)NCCc2cn3ccsc3n2)cc1OC	Sm TGR inh 40µM (no result: RE007 growth inh, Giardia FBPA inh, AmpC no deterg)
COc1ccc(/C=C(\C#N)C(=O)OCC(=O)NCc2ccccc2OC)cc1	AmpC inh detg inconclusive, AmpC no deterg 31.6µM (no result: Giardia FBPA inh)
COc1ccccc1S(=O)(=O)Cc1ccc(C(=O)NC2CC2)o1	Sm TGR inh inconclusive (no result: Giardia FBPA inh)
Cc1nn(-c2ccccc2)c(N)c1-c1ccccc1	none
O=C(COc1c(Br)cc(Br)cc1Br)N/N=C/c1ccco1	Sm TGR inh inconclusive (no result: Giardia FBPA inh)
O=C(CCc1ccc(S(=O)(=O)NCCc2ccccc2)cc1)NCc1ccco1	Sm TGR inh 45µM
O=C(NCc1ccccn1)Nc1ccc(Br)cc1	none
O=C(O)CCSc1ccc2ccccc2n1	Sm TGR inh inconclusive
Cc1cc(Br)ccc1NC(=O)Cn1cc(S(=O)(=O)N2CCN(c3ccccc3F)CC2)c2ccccc2c1=O	none (no result: RE007 growth inh, Giardia FBPA inh, AmpC no deterg)
CC1(C)CC(=O)C2=C(C1)OC(N)=C(C#N)C2c1ccc2c(c1)OCO2 (centres undefined)	none
CCOc1cc(/C=C2\C(=O)N(c3nc(-c4ccc(Br)cc4)cs3)N=C2c2ccccc2)ccc1O	AmpC no deterg 16µM
COc1ccc(S(=O)(=O)NCCc2cn3cccc(C)c3n2)cc1OC	AmpC inh detg inconclusive, AmpC no deterg 10µM
Cc1ccc(C(=O)/C=C/c2c[nH]c3ccccc23)cc1	none
CCOC(=O)c1ccc(NC(=O)c2ccccc2[N+](=O)[O-])cc1	none
Cc1c(-c2nsc(NC(=O)c3ccccc3)n2)nnn1-c1ccc(C(F)(F)F)c(Cl)c1	none (no result: RE007 growth inh, Giardia FBPA inh, AmpC no deterg)
C=CCN(C(=O)CSC1=NC(=O)CN1C(C)=O)c1nc(C)c(-c2ccccc2)s1	Sm TGR inh 4.47µM
O=c1oc2ccccc2c2oc3cc(O)c(O)cc3c12	Giardia FBPA inh inconclusive, AmpC no deterg 14µM
Cc1ccc(CS(=O)Cc2ccc(C(=O)NC3CCCCC3)o2)cc1 (centres undefined)	AmpC inh detg inconclusive
COc1ccc(C(=O)Nc2nc(C)cc(C)n2)cc1	Sm TGR inh 22µM

Source: PubChem BioAssay (National Center for Advancing Translational Sciences (NCATS))
